# Where a name gives a salt, the structure may show the parent alone.
# Key:
# [1] = system: S. cerevisiae SK1 pCDA2-eGFP (USY613), sporulating; experiment: CDA2-GFP sporulation assay sensitivity score (z-score vs DMSO controls); higher = stronger inhibition of sporulation, active = hit call of the paper;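 further: active if sensitivity score above 5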
# [2] = system: S. cerevisiae AD1-9 (efflux-pump deficient), vegetative growth in YPD; experiment: growth sensitivity score (doubling time z-score vs DMSO controls); higher = slower growth, strongly negative scores also mark growth inhibition (complete suppression), active = hit call of the paper
# Outline: (§1)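 Yeast (Saccharomyces cerevisiae BY4741 and AD1-9) was grown in rich medium in microtiter plates from a starting OD600 of 0.065, with optical density read every 15 min over 24 hours. The growth sensitivity score was the difference between compound and solvent-only means, divided by the solvent-only standard deviation. Every experiment had eight solvent-only wells.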
# [3] = system: S. cerevisiae BY4741 (wild-type), vegetative growth in YPD; experiment: as above
# Outline: as §1
# [4] = system: S. cerevisiae NKY1551 his4x/his4B, sporulating; experiment: HIS4 meiotic recombination assay sensitivity score (z-score vs DMSO controls); higher = stronger inhibition of sporulation/recombination, active = hit call of the paper;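 further: active if sensitivity score above 5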
SMILES,CDA2-GFP sporulation assay sensitivity score [1],growth sensitivity score [2],growth sensitivity score [3],HIS4 meiotic recombination assay sensitivity score [4]
"C=CC1=C(C(=O)O)N2C(=O)[C@@H](NC(=O)/C(=N\O)c3csc(N)n3)[C@H]2SC1 [Cefdinir] (stock concentration (mM, diluted 1:100): 10)",3.95 (inactive),-1.07 (inactive),-0.67 (inactive),–
"Cc1c(C(=O)NN2CCCCC2)nn(-c2ccc(Cl)cc2Cl)c1-c1ccc(I)cc1 (stock concentration (mM, diluted 1:100): 10)",-0.97 (inactive),–,-2.45,1.13 (inactive)
"N[C@@H]1CONC1=O [D-Cycloserine] (stock concentration (mM, diluted 1:100): 10)",0.63 (inactive),1.38 (inactive),1.58 (inactive),–
"CC[C@@]1(O)C(=O)OCc2c1cc1n(c2=O)Cc2cc3c(CN(C)C)c(O)ccc3nc2-1 [Topotecan hydrochloride] (stock concentration (mM, diluted 1:100): 9.2)",–,4.71 (active),-1.34 (inactive),0.22 (inactive)
"Fc1ccc([C@@H]2CCNC[C@H]2COc2ccc3c(c2)OCO3)cc1 [Paroxetine] (stock concentration (mM, diluted 1:100): 8.8)",-1.35 (inactive),118 (active),1.33 (inactive),–
"COc1cc(/C=C/c2ccc(O)cc2)cc(OC)c1 [Pterostilbene] (stock concentration (mM, diluted 1:100): 10)",-2.39 (inactive),–,–,–
"O=C1[C@H](CC[C@H](O)c2ccc(F)cc2)[C@@H](c2ccc(O)cc2)N1c1ccc(F)cc1 [Ezetimibe] (stock concentration (mM, diluted 1:100): 10)",-0.54 (inactive),–,-0.7 (inactive),-0.94 (inactive)
"CCCCc1oc2ccccc2c1C(=O)c1cc(I)c(OCCN(CC)CC)c(I)c1 [Amiodarone hydrochloride] (stock concentration (mM, diluted 1:100): 9.5)",7.12 (inactive),–,126 (active),-0.63 (inactive)
"COCc1c(C(C)C)nc(C(C)C)c(/C=C/[C@@H](O)C[C@@H](O)CC(=O)O)c1-c1ccc(F)cc1 [Cerivastatin] (stock concentration (mM, diluted 1:100): 10)",0.79 (inactive),–,28.6 (active),0.17 (inactive)
"CN1CCN(CCCN2c3ccccc3Sc3ccc(Cl)cc32)CC1 [Prochlorperazine] (stock concentration (mM, diluted 1:100): 10.4)",2.72 (inactive),–,146 (active),-2.14 (inactive)
"N[C@@H](C(=O)N[C@@H]1C(=O)N2C(C(=O)O)=C(Cl)CS[C@H]12)c1ccccc1 [Cefaclor] (stock concentration (mM, diluted 1:100): 10)",–,-1.29 (inactive),0.84 (inactive),1.51 (inactive)
"CCOC(=O)c1ccc(OC(=O)CCCCCNC(=N)N)cc1 [Gabexate mesylate] (stock concentration (mM, diluted 1:100): 7.7)",2.43 (inactive),10.8 (active),1.03 (inactive),–
"OCCN1CCN(CCCN2c3ccccc3Sc3ccc(C(F)(F)F)cc32)CC1 [Fluphenazine hydrochloride] (stock concentration (mM, diluted 1:100): 10)",-0.3 (inactive),–,–,–
"C=C1/C(=C\C=C2/CCC[C@]3(C)[C@@H]([C@H](C)/C=C/[C@@H](O)C4CC4)CC[C@@H]23)C[C@@H](O)C[C@@H]1O [Calcipotriol] (stock concentration (mM, diluted 1:100): 10.1)",–,–,-0.31 (inactive),2.61 (inactive)
"CC(=O)N1CCN(c2ccc(OCC3COC(Cn4ccnc4)(c4ccc(Cl)cc4Cl)O3)cc2)CC1 (configuration not stated) [Ketoconazole] (stock concentration (mM, diluted 1:100): 10)",0.13 (inactive),155 (active),35.3 (active),–
"Nc1nnc(-c2cccc(Cl)c2Cl)c(N)n1 [Lamotrigine] (stock concentration (mM, diluted 1:100): 10.3)",0.64 (inactive),–,-1.57 (inactive),-1.72 (inactive)
"CCCCc1nc(Cl)c(CO)n1Cc1ccc(-c2ccccc2-c2nnn[nH]2)cc1 [Losartan potassium] (stock concentration (mM, diluted 1:100): 9.2)",-0.41 (inactive),-1.21 (inactive),-0.26 (inactive),–

SMILES,CDA2-GFP sporulation assay sensitivity score [1],growth sensitivity score [2],growth sensitivity score [3],HIS4 meiotic recombination assay sensitivity score [4]
"CN(CCOc1ccc(CC2SC(=O)NC2=O)cc1)c1ccccn1 (configuration not stated) [Rosigltazone hydrochloride] (stock concentration (mM, diluted 1:100): 8.2)",-0.4 (inactive),0.66 (inactive),2.48 (active),–
"CN(C)[C@@H]1C(O)=C(C(=O)NCN2CCCC2)C(=O)[C@@]2(O)C(O)=C3C(=O)c4c(O)cccc4[C@@](C)(O)[C@H]3C[C@@H]12 [Rolitetracycline] (stock concentration (mM, diluted 1:100): 10)",–,-1.77 (inactive),-1.17 (inactive),3.05 (inactive)
"O=C(O[C@@H]1Cc2c(O)cc(O)cc2O[C@@H]1c1cc(O)c(O)c(O)c1)c1cc(O)c(O)c(O)c1 [Epigallocatechin gallate] (stock concentration (mM, diluted 1:100): 10)",-1.44 (inactive),-3.35,0.97 (inactive),–
"C[C@@H](O)[C@H]1C(=O)N2C(C(=O)O)=C(S[C@@H]3CN[C@H](C(=O)N(C)C)C3)[C@H](C)[C@H]12 [Meropenem] (stock concentration (mM, diluted 1:100): 11.4)",-2.33 (inactive),0.68 (inactive),-1.19 (inactive),–
"CC(C)(O)c1ccccc1CC[C@@H](SCC1(CC(=O)O)CC1)c1cccc(/C=C/c2ccc3ccc(Cl)cc3n2)c1 [Montelukast] (stock concentration (mM, diluted 1:100): 9.6)",–,0.91 (inactive),-1.05 (inactive),0.61 (inactive)
"CCc1oc2ccccc2c1C(=O)c1cc(Br)c(O)c(Br)c1 [Benzbromarone] (stock concentration (mM, diluted 1:100): 10)",13.7 (active),–,72.3 (active),-1.58 (inactive)
"CO[C@H]1/C=C/O[C@@]2(C)Oc3c(C)c(O)c4c(O)c(c5c(nc6cc(C)ccn65)c4c3C2=O)NC(=O)/C(C)=C\C=C\[C@H](C)[C@H](O)[C@@H](C)[C@@H](O)[C@@H](C)[C@H](OC(C)=O)[C@@H]1C [Rifaximin] (stock concentration (mM, diluted 1:100): 10)",4.99 (inactive),-1.56 (inactive),-1.64 (inactive),–
"Cc1c2oc3c(C)ccc(C(=O)N[C@@H]4C(=O)N[C@H](C(C)C)C(=O)N5CCC[C@H]5C(=O)N(C)CC(=O)N(C)[C@@H](C(C)C)C(=O)O[C@@H]4C)c3nc-2c(C(=O)N[C@@H]2C(=O)N[C@H](C(C)C)C(=O)N3CCC[C@H]3C(=O)N(C)CC(=O)N(C)[C@@H](C(C)C)C(=O)O[C@@H]2C)c(N)c1=O [Dactinomycin] (stock concentration (mM, diluted 1:100): 10)",–,-0.59 (inactive),1.17 (inactive),0.61 (inactive)
"CCCN[C@H]1CCc2nc(N)sc2C1 [Pramipexole hydrochloride] (stock concentration (mM, diluted 1:100): 7.1)",-0.08 (inactive),-2.17,-0.39 (inactive),–
"CCN(CC)C(=O)C1(c2ccccc2)CC1CN (configuration not stated) [Milnacipran] (stock concentration (mM, diluted 1:100): 10)",2.47 (inactive),-0.1 (inactive),-0.02 (inactive),–
"CN(C)CCCSc1ccccc1NC(=O)/C=C/c1ccccc1 [Cinanserin] (stock concentration (mM, diluted 1:100): 10)",1.28 (inactive),41.8 (active),1.35 (inactive),–
"O=C1CC2(CCCC2)CC(=O)N1CCNCC1COc2ccccc2O1 (configuration not stated) (stock concentration (mM, diluted 1:100): 10)",19.1 (active),3.73 (active),1.45 (inactive),–
"CC(C)c1ccc2oc3nc(N)c(C(=O)O)cc3c(=O)c2c1 [Amlexanox] (stock concentration (mM, diluted 1:100): 10)",-0.73 (inactive),0.42 (inactive),1.8 (inactive),–
"O=C(CCCN1CC=C(n2c(=O)[nH]c3ccccc32)CC1)c1ccc(F)cc1 [Droperidol] (stock concentration (mM, diluted 1:100): 10)",3.12 (inactive),-1.57 (inactive),-0.99 (inactive),–
"CC(C)c1nc(CN(C)C(=O)N[C@H](C(=O)N[C@@H](Cc2ccccc2)C[C@H](O)[C@H](Cc2ccccc2)NC(=O)OCc2cncs2)C(C)C)cs1 [Ritonavir] (stock concentration (mM, diluted 1:100): 10)",-0.68 (inactive),8.8 (active),-0.97 (inactive),–
"CC1CCN(CCCC(=O)c2ccc(F)cc2)CC1 [Metylperon] (stock concentration (mM, diluted 1:100): 10)",4.44 (inactive),1 (inactive),1.93 (inactive),–
"CC(=O)OCC(=O)NCCCOc1cccc(CN2CCCCC2)c1 [Roxatidine acetate hydrochloride] (stock concentration (mM, diluted 1:100): 9.1)",0.57 (inactive),-0.42 (inactive),-1.51 (inactive),–

# — the supplement of paper PMC3414501
